Assay outcomes from PubChem BioAssay.
BRCA1 expr act: qHTS Assay to Identify Small Molecule Activators of BRCA1 Expression. Potency, µM (series often up to 46.1 µM), inactives show top-dose activation, hits mostly activators. MCF7-BRCA1-FFLuc reporter, luminescence, 48 h; response scale: scaled: vehicle 0%, 10 µM genistein 100%. 380,000 tested, 1.1% active. AID 624202, 2012; note: potency is the fitted concentration of half-maximal effect; nearly all actives have a fitted effect of over 80% in size
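First, MCF7-BRCA1-FFLuc cells (2000/well) attach for 2 h; next, compounds are pin-added and incubated 48 h at 37 °C; finally, luciferase reagent is added and luminescence read after 15 min.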
IL-2 act: qHTS of IL-2 Activators | IL-2 activation reporter assay, cell-based qHTS; stimulated with anti-CD3/CD4/CD28 beads; in transgenic mouse T cells | 360,000 tested, 0.065% active | activation, % (series mostly up to about 46 µM); in the data active = activation above about 50%; inconclusive = mostly about 30% to 49%; note: 0% is about no effect
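First, unstimulated transgenic mouse T cells were exposed to compound for 60 min. Next, anti-CD3/anti-CD4-coated beads with anti-CD28 were added. Finally, after 18 h at 37 degrees C, EGFP and DsRed were imaged.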
NPSR antagonist: qHTS Assay for Antagonists of the Neuropeptide S Receptor: cAMP Signal Transduction. Q6W5P4. CHO-NPSR cells, cAMP TR-FRET, antagonist mode. Potency, µM (doses to about 38.3 µM), for inactives: top-dose activity change, negative = inhibition, most hits filed as inhibitors. 220,000 tested, 1% active; note: potency is the fitted concentration of half-maximal effect; % is set by controls: 0 for no effect and ±100 for the full control effect; nearly all actives have a fitted effect of over 50% in size
Giardia kill: Small Molecules that selectively kill Giardia lamblia: qHTS; Giardia lamblia trophozoite viability; 340,000 tested, 0.15% active; activity change, % at 7.66 µM, hits read low; in the data active = activity change below about -80%; inconclusive = between about -30% and that limit;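 note: parasites exposed to compound for two days anaerobically before the ATP read; % is set by controls: 0 for no effect and ±100 for the full control effect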
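Compounds were tested on trophozoites seeded at 100 cells/well and held 48 hrs at 37 deg C anaerobically. An ATP-based luminescent kit measured the remaining live cells.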
RXFP1 antag: qHTS Assay for Antagonists of the Relaxin Receptor RXFP1. Relaxin receptor 1 (Homo sapiens), Q9HBX9. HEK293-RXFP1, relaxin-stimulated cAMP HTRF, 30 min; active compounds read low. activity change, negative = inhibition, % at 57.5 µM. 350,000 tested, 0.59% active. AID 1259400, 2018;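 active = activity change of -60% or lower, but not beyond a set lower limit; inconclusive = change between -60% and -40%, or beyond the set limit; inactive = change above -40%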; note: % is set by controls: 0 for no effect and ±100 for the full control effect
Target sequence (Q9HBX9 whole entry, looked up): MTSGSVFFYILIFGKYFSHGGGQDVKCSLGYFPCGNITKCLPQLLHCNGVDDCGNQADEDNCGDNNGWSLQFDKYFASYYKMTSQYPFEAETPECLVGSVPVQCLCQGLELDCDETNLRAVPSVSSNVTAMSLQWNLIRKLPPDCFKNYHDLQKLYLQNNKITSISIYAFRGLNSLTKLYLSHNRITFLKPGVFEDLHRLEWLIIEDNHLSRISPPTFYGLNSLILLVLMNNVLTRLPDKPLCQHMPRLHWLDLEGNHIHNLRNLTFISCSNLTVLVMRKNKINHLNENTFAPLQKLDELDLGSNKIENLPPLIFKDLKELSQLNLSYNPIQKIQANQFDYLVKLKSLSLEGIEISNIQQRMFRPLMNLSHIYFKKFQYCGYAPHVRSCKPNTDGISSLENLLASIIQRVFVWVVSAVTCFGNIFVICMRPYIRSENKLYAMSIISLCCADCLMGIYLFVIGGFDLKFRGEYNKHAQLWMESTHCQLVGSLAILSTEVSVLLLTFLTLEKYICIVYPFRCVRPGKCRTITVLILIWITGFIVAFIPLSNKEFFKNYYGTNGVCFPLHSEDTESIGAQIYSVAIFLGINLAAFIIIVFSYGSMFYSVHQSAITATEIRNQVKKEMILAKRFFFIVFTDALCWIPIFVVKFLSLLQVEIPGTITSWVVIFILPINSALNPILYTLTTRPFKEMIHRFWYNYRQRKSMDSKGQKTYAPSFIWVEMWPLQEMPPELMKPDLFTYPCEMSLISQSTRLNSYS
RXFP1 agonist: qHTS Assay for Agonists of the Relaxin Receptor RXFP1 | Relaxin receptor 1 (Homo sapiens), Q9HBX9 | HEK293T-RXFP1 cAMP TR-FRET, 30 min; response scale: percent of porcine relaxin response, buffer zero | Potency, µM (doses to about 57.5 µM), for inactives: at the highest dose activation, hits mostly activators | 370,000 tested, 0.3% active | AID 2676, 2010; note: potency is the fitted concentration of half-maximal effect; % is set by controls: 0 for no effect and ±100 for the full control effect; nearly all actives have a fitted effect of over 60% in size
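Agonist response is measured as cAMP accumulation in an RXFP1-transfected HEK293T line under PDE4 inhibition. Values are scaled between buffer-only and 29 nM porcine relaxin, and EC50s come from standard Hill equation fits.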
Starred values were filed as active, the others as inactive; ? = inconclusive; . = no result given; [ ] = another dose, or the depositor's remark. Sampled rows, rich in hits. Any-hit rate of the full collection: about 1.9%. Unless noted, calls come from the whole dose curve; as a rule, active = well fitted curve in the direction sought with a large enough effect; inconclusive = small, poorly fitted or top-dose-only effect, or another doubt; inactive = no such curve, though single readings can be large; an effect the other way counts as inactive or inconclusive.

SMILES | BRCA1 expr act | IL-2 act | NPSR antagonist | Giardia kill | RXFP1 antag | RXFP1 agonist
COc1cccc(Cl)c1NC(=O)N1CCc2c([nH]c3ccccc23)C1C(F)(F)F (stereo not given) | -71.5% | 0.2 | ? | -6.3 | -74.7* | -2.1%
C=CCOc1cccc(C2C(C(=O)c3ccc(C)o3)=C(O)C(=O)N2c2nccs2)c1 (stereo not given) | -12.6% | 1.8 | 5.01µM* | 9.8 | -5.7 | ?
O=C(/C=C(\O)c1ccccc1)C(=O)NNC(=O)c1ccccc1 | 12.6µM* | -3.0 | . | 14.0 | 4.4 | -4.2%
CCCN1CNc2c(c(=O)[nH]c(=S)n2CCc2ccc(Cl)c(Cl)c2)C1 | 0.0% | . | . | 14.2 | . | .
COc1ccc2c(c1)CC/C(=C/c1ccccn1)C2=O | 12.6µM* | -0.5 | . | -12.3 | 5.2 | -0.8%
O=C1c2[nH]nc(-c3ccccc3O)c2C(c2cccc(O)c2)N1Cc1ccco1 (stereo not given) | -21.7% | 0.3 | -10.2%[46.1 µM] | 3.4 | -20.1 | 0.6%
CCOC(=O)c1ccc(N/C=C/C(=O)c2ccccc2)cc1 | 12.6µM* | -0.5 | -0.3% | 1.1 | -9.5 | -0.1%
Cc1cc(Br)ccc1NC(=O)COC(=O)c1ccccc1OCC(N)=O | 3.3% | . | . | . | . | .
CC1CCCN(c2ccc(C(=O)NCc3ccccc3)cn2)C1 (stereo not given) | 6.31µM* | 1.2 | -13.3% | 23.7 | 13.0 | -0.7%
Cc1cccc(C)c1NC(=O)c1nc(S(=O)(=O)Cc2ccccc2)ncc1Cl | -49.3% | -2.2 | . | -11.5 | -70.5* | -1.6%
CC1CCN(c2ccc(C(=O)NCCc3ccccc3)cn2)CC1 | ? | -1.4 | -27.5%[46.1 µM] | 12.9 | 35.4 | 0.1%
O=C(O)/C=C\C(=O)Nc1ccccc1C#Cc1ccccc1 | 25.6% | 3.7 | -2.0%[46.1 µM] | -22.8 | 15.4 | 0.9%
Cc1ccc(Nc2nc(Cl)nc(NC(C)(C)C)n2)cc1 | ? | 1.5 | . | 5.0 | -70.8* | -0.3%
O=C(NCc1cccs1)c1ccncc1 | -1.2% | -2.4 | -12.8%[46.1 µM] | 31.1 | 9.4 | 0.1%
CCOC(=O)[C@H](CCc1ccccc1)N[C@@H](C)C(=O)N1Cc2cc(OC)c(OC)cc2C[C@H]1C(=O)O | . | . | . | . | -20.4 | .
CC(C)C(=O)NCCc1nc2ccccc2n1CCCOc1ccc(Cl)cc1 | -19.6% | -0.6 | -16.7%[46.1 µM] | 2.8 | -10.8 | -0.8%
Cc1cc(C)cc(C(=O)N(Cc2nc(-c3ccc(Cl)cc3)no2)C(C)C)c1 | 4.0% | . | . | . | . | 0.1%
Cc1cc(C(=O)CSc2ccc(Cl)cc2)cc(C)c1OC(=S)N(C)C | 5.01µM* | 0.1 | ? | 11.2 | 16.4 | 0.3%
CNc1ccc(/C=C\CCCO)cn1 | 10µM* | 1.0 | . | . | . | .
O=C(N/N=C/c1ccccc1F)NC12CC3CC(CC(C3)C1)C2 | 5.01µM* | -2.1 | . | -19.7 | -10.2 | -3.5%
O=C(C1CCCCC1)N(Cc1cccnc1)c1nc2c(F)cccc2s1 | . | . | . | . | -71.6* | 0.8%
Cc1ccc(N=C2NC(=O)/C(=C/C=C/c3ccco3)S2)cc1 | -33.8% | -3.5 | -27.6% | 2.4 | -67.2* | 2.3%
CN(C)c1ccc(N=Cc2cccc3ccccc23)cc1 | 14.3% | . | . | . | . | .
CCN(CC)CC(=O)Nc1cccc2c1C(=O)c1ccccc1C2=O | -16.0% | 0.4 | -5.8% | 5.9 | -5.0 | 1.9%
Cc1ccc(NC(=O)C2CCCN2S(=O)(=O)c2cccc3cccnc23)cc1C (stereo not given) | . | . | . | . | -21.1 | 0.6%
SMILES | BRCA1 expr act | IL-2 act | NPSR antagonist | Giardia kill | RXFP1 antag | RXFP1 agonist
CC(C)S(=O)(=O)c1oc(-c2cccs2)nc1S(=O)(=O)c1ccc(F)cc1 | . | . | . | . | -78.8* | 2.3%
CCOc1ccc(-c2nonc2NC(=O)c2oc3cc(Br)ccc3c2C)cc1 | . | . | . | . | 3.0 | -0.3%
CC[N+](CC)(CC)CCOC(=O)C(C1CCCC1)C1CCCC1 | . | . | . | . | -10.7 | .
O=C1/C(=C/Nc2ccc3c(c2)OCO3)CCc2ccccc21 | ? | -1.8 | -9.5%[46.1 µM] | ? | . | -0.3%
CC(=O)c1ccc(NC(=O)Nc2cccc3ccccc23)cc1 | 3.98µM* | 5.0 | . | -10.1 | -1.7 | -1.8%
COc1ccc(Cn2nnnc2C(c2ccccn2)N2CCN(c3ccc(O)cc3)CC2)cc1 (stereo not given) | 1.7% | . | . | -4.6 | . | .
Cc1ccc(NC(C)C(=O)N/N=C/c2ccc([N+](=O)[O-])s2)cc1 (stereo not given) | -92.0% | -0.8 | -21.8% | -83.7* | -9.9 | -3.8%
CCOC(=O)c1ccc(NC(=O)c2nn(CC)cc2Br)cc1 | ? | -3.3 | -21.4%[46.1 µM] | 4.5 | 2.4 | 0.9%
Cc1ccc2[nH]c(=O)c(CN(Cc3ccc4c(c3)OCO4)Cc3nnnn3C3CCCC3)cc2c1 | -62.0% | 0.7 | 12.6µM* | 15.4 | 0.8 | 5.8%
O=C(Cn1cc(C(=O)c2cccs2)c2ccccc21)Nc1ccc(Br)cc1 | . | . | . | . | 3.2 | -0.2%
O=C(CCCn1c(=S)[nH]c2cc3c(cc2c1=O)OCO3)NCc1ccccc1Cl | -7.0% | -0.2 | . | -17.2 | -107.5* | ?
O=C(NNC(=O)c1cccc2ccccc12)c1ccc2c(c1)OCO2 | ? | 1.9 | 0.7% | -13.6 | -8.8 | 0.8%
COC(=O)c1c(C)nc(C)c(C(=O)OC)c1-c1cccs1 | -22.2% | -0.7 | 17.9% | 9.5 | -11.0 | 0.6%
O=C(CN1C(=O)/C(=C/c2ccccc2)SC1=S)NC1CCS(=O)(=O)C1 (stereo not given) | -25.1% | 1.2 | . | -9.2 | -61.5* | -1.7%
C(=Nc1ccc2ccccc2n1)c1cccnc1 | 14.1% | . | . | . | . | .
N/C(=N\N=C\c1ccc(Br)o1)c1nonc1N | 10µM* | -0.8 | -35.4% | -1.5 | -0.9 | -2.1%
COc1ccc(S(=O)(=O)Nc2ccc(-c3cn4ccsc4n3)cc2)cc1C | 0.1% | . | . | . | . | 1.6%
O=c1c(N2CCN(c3cccc(Cl)c3)CC2)csc2ccc(Cl)cc12 | . | . | . | . | -24.5 | -1.5%
Cc1cc2cc(CN(Cc3ccc4c(c3)OCO4)Cc3nnnn3C3CCCC3)c(=O)[nH]c2cc1C | -33.2% | -2.0 | ? | 3.1 | -1.7 | 14.3%
Cc1ccc(CNC(=O)CN2C(=O)CSc3ccc(S(=O)(=O)N4CCCC4)cc32)cc1 | . | . | . | . | -4.5 | 1.9%
